Columns and labels:
Assay type in all cases: functional
[1] = system: Plasmodium falciparum; assay: GSK_TCMDC: Inhibition of Plasmodium falciparum 3D7 in whole red blood cells, using parasite LDH activity as an index of growth. Test compounds present at 2uM
[2] = system: Plasmodium falciparum; assay: GSK_TCMDC: Inhibition of Plasmodium falciparum Dd2 in whole red blood cells, using parasite LDH activity as an index of growth. Test compounds present at 2uM
[3] = system: HepG2; assay: GSK_TCMDC: Percent inhibition of human HepG2 cell line. Test compounds present at 10uM.

SMILES	Inhibition [1] [%]	Inhibition [2] [%]	Inhibition [3] [%]
Cn1nc(-c2ccc(CNC3CCc4ccccc43)cc2)c2cnc(NCCN3CCCC3)nc21 (centres undefined)	99	17	21
Cc1cc(CN2CCCN(c3ccc4c(c3)CCN(Cc3ccc(-c5ncc[nH]5)cc3)CC4)CC2)n(C)n1	86	8	5
CCCCCCCCc1c(C)nc(C)c(C#N)c1O	97	96	0
CC1CN(c2cnn(C/C=C/c3ccc(NC(=O)c4ccc([N+](=O)[O-])cc4)cc3)c(=O)c2Cl)CC(C)N1.O=C(O)C(F)(F)F (centres undefined)	96	38	22
Cc1cc(CNCC(CCNc2cc(=O)c3ccccc3[nH]2)NCc2cc(Br)cc(Br)c2)oc1C (centres undefined)	98	85	4
Nc1nc(N)c2c(ccc3c2ccn3Cc2ccc(F)cc2)n1	97	96	66
Cc1cc(-c2ccc(NC(=O)N3CCc4cc(Cl)c(N5CCN(C)CC5)cc43)cc2)ccc1C#N	100	83	100
Cc1cc(N(C)CCN(C)C)nc(Nc2ccc(Br)cc2)n1	97	23	7
Cl.N#Cc1ccc2c(c1)CCN(CCC1CCC(NC(=O)/C=C/c3cnc4ccccc4c3)CC1)CC2 (centres undefined)	87	21	22
O=C(c1cccc(-c2noc(C(F)(F)F)n2)c1)N1CCN(c2nsc3ccccc23)CC1	90	81	18
O=C(O)C(F)(F)F.c1cc(CN2CCN(CCN3CCOCC3)CC2)cc(-c2cccc(-c3nc4ccccc4[nH]3)c2)c1	100	100	29
Cc1cc(NC2CCCC2)nc(Nc2ccc(F)cc2)n1	100	74	22
CCN(CC)C(=O)C1CCCN(c2cc(C)nc(Nc3ccc(Cl)cc3)n2)C1 (centres undefined)	94	64	13
O=C(Oc1ccc(Cl)cc1C(=O)Nc1ccc([N+](=O)[O-])cc1Cl)c1ccccc1	97	19	88
CN1CCN(c2nsc3ccc(-c4ccc(OCCN5CCCC5)cc4)cc23)CC1.O=C(O)C(F)(F)F	100	99	57
Cc1nc(-c2cccc(Nc3ccnc4cc(-c5nccs5)ccc34)c2)no1.Cl	99	90	37
CN1CCN(Cc2ccc(-c3ccc4c(Nc5cc(O)c(Cl)cc5F)ccnc4c3)o2)CC1	100	99	2
C=CCn1c(=N)c(C(=O)NCc2ccc(F)cc2)cc2c(=O)n3cccc(C)c3nc21	92	11	16
Cc1onc(-c2ccccc2)c1-c1nc(NC2CCCC(C)C2)no1 (centres undefined)	100	46	22
CN1CCN(CCCN(Cc2ccc(-c3cccc(CNCc4ccc5c(c4)OCO5)c3)cc2)C(=O)CCC2CCCC2)CC1.O=C(O)C(F)(F)F	92	85	24
CS(=O)(=O)Cc1cccc(Nc2ncc(Cl)c(Nc3cccnc3C(N)=O)n2)c1.Cl	96	97	56

SMILES	Inhibition [1] [%]	Inhibition [2] [%]	Inhibition [3] [%]
c1ccc(-c2nnc(-c3ccccn3)nc2NC2CCCCC2)cc1	97	80	74
COc1c(OC)c(OC)c2ccccc2c1CCNCCCCNCCc1c(OC)c(OC)c(OC)c2ccccc12.CS(=O)(=O)O	99	72	100
COc1cc(CNCCC(C)C)ccc1OCc1cccc(COc2ccc(CNCCC(C)C)cc2OC)c1.Cl	99	20	97
N#Cc1cccc(-c2cnc(N)c(-c3nc4cc(S(N)(=O)=O)ccc4[nH]3)c2)c1	100	99	16
FC(F)(F)c1cccc(CCNc2nccc(NCc3ccc(Cl)cc3Cl)n2)c1	97	59	8
O=C(Nc1ccc2c(c1)CCC2)c1ccc(N2CCN(c3ccncc3)CC2)cc1.O=C(O)C(F)(F)F	100	75	72
Cc1ccc2c(=O)c3cc(C)ccc3[nH]c2c1	96	94	10
CC(C)(C(=O)Nc1ccc(N2CCC3(CCCN(CC4CC4)C3)CC2)c(Cl)c1)c1cccc(C(F)(F)F)c1	92	0	27
O=C1C(c2ccccc2)=C(Nc2cccc([N+](=O)[O-])c2)c2ccccc21	88	88	0
CN(c1ccc2c(c1)nc(Nc1cc(C(C)(C)C)on1)n2C)c1ccnc(Nc2ccc(CS(C)(=O)=O)cc2)n1	89	13	77
CC1(C)NC(N)=NC(=N)N1OCc1ccc(-c2ccccc2)cc1	95	97	64
CCN(CC)CC(O)c1cc(-c2ccc(OC)cc2)nc2cc(Cl)ccc12.Cl (centres undefined)	99	98	12
CN(C)Cc1cccc(CNC(=O)c2sccc2OCc2ccc(Cl)cc2)c1	90	88	7
O=C(/C=C/c1ccc(Cl)c(Cl)c1)NCCCCCN1CCC(NC(=O)Nc2cc(F)ccc2F)CC1	98	22	78
Cc1nn(-c2cccc(C(F)(F)F)c2)c2sc(C(=O)NC3CCN(C(C)C)CC3)cc12	94	20	98
CC(C)(CNC(=O)C1CCN(Cc2ccoc2)CC1)c1nc(-c2ccc(Cl)c(O)c2)c(-c2ccncc2)[nH]1.Cl	93	66	0
Cl.Oc1ccc(Cc2cc(Oc3c(I)cc(CCc4ncc[nH]4)cc3I)ccc2O)cc1	100	32	10
Cc1cc(N[C@@H](Cc2ccccc2)C(=O)NC2CCCC2)nc(NCc2ccccc2C)n1.O=C(O)C(F)(F)F	91	20	2
O=C(Nc1cc(F)cc(-c2cccnc2)c1)c1ccc2c(=O)n(Cc3ccccc3)cnc2c1	98	11	7
Clc1cc(Nc2ncnc3sc(C#C[C@H]4CCCN4)cc23)ccc1OCc1cccnc1Cl.O=C(O)C(F)(F)F	100	93	9
Nc1nc(F)nc2nc[nH]c12	89	25	78

SMILES	Inhibition [1] [%]	Inhibition [2] [%]	Inhibition [3] [%]
CN1CCC(C(=O)N(Cc2ccc(-c3ccc(CNCCc4ccccc4)cn3)cc2)C2Cc3ccccc3C2)CC1.O=C(O)C(F)(F)F	88	97	65
FC(F)(F)c1cccc(Nc2nc(-n3ccnc3)nc(-n3ccnc3)n2)c1	97	9	5
COC(=O)/C=C/c1ccc(CCC(C)NCC(O)c2cccc(Cl)c2)cc1 (centres undefined)	94	77	5
COc1ccc(Cn2c(Nc3cccc(C(F)(F)F)c3)nc3cc(C(=O)NCCCN(C)C)ccc32)cc1Cl	90	3	15
COc1ccc2nccc(N3CCC(NCCNCc4cc5c(cn4)OCCO5)C3)c2n1.Cl (centres undefined)	99	3	8
CC(C)N1CCN(C(CN2CCN(CCCOc3ccc4ccccc4c3)CC2)c2ccc(F)cc2)CC1.Cl (centres undefined)	100	91	59
CCCC(CC)n1ccc2c3c(N)nc(N)nc3ccc21.CS(=O)(=O)O (centres undefined)	94	97	67
Cn1nc(-c2cccc(CN[C@@H]3CCc4ccc(O)cc43)c2)c2cnc(NC3CCCC3)nc21	100	76	6
Cc1ccc(F)c(OCC2CCN(c3ncc(C(=O)NC4CC4)cc3Cl)CC2)c1	96	95	9
CN1CCC(Oc2ccc(CN3CC[C@H](NC(=O)c4ccc(Cl)c(Cl)c4)C3)c3ccccc23)C1.O=C(O)C(F)(F)F (some centres undefined)	100	82	52
O=C(Cc1ccccn1)Nc1cccc(-c2cccc(-c3nc4cc(C(F)(F)F)ccc4[nH]3)c2)c1	95	22	26
COc1ccc(N2C(N)=NC(N)=NC2(C)C)cc1.Cl	94	29	0
COc1cc(NCCCCCNc2cc(Cl)nc3ccccc23)nc2ccccc12	100	54	17
N=C(N)NN=CC(=O)Nc1ccc(Br)cc1.O=S(=O)(O)O	100	1	5
O=C(/C=C/c1ccc(Cl)c(Cl)c1)NCCCCCN1CCC(NC(=O)Nc2cccc(F)c2)CC1	100	6	30
CCN1C(=O)N(CCC(C)C)C2(CCN(Cc3ccc(OC)cc3O)CC2)C1=O	89	77	13
O=C(/C=C/c1ccc(Cl)c(Cl)c1)NCCCCCN1CCCC(CNC(=O)/C=C/c2ccccc2)C1 (centres undefined)	98	6	37
CN1CCN(c2ccnc3cc4ccccc4cc23)CC1	93	49	11
COc1ccc(CNC2CCN(C)CC2)cc1-c1ccc(S(=O)(=O)NCc2ccccc2)c(F)c1.O=C(O)C(F)(F)F	100	97	53
Oc1c(Br)cc2oc3c(c2c1CNCc1ccccc1)CCCC3	99	74	0
Cc1cnc(NC(=O)c2cn(-c3ccccc3)nc2-c2cccs2)s1	91	1	0
